This passage reports AC50 and outcome results from PubChem BioAssay (EPA / NIEHS).

Some structures have more than one record in an assay (separate samples or runs), and their calls can disagree. The source made the active and inactive calls. How the source made its calls: active means hit-call score of the fitted dose curve at least 0.9, where 1 is the maximum; inactive means score below 0.9.

This experiment in a line: ATG_CMV_CIS: Attagene CIS-FACTORIAL HepG2 Assay for human CMV (Internal Marker) (AID 2282928).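 Further: endpoint acts as a background internal control marker rather than a target.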 As to conditions: HepG2 CMV promoter reporter, transcription factor profiling; actives raise or lower the signal. As for the experimental part: ATG_CIS is a cell-based, multiplexed-readout assay that uses HepG2, a human liver cell line, with measurements taken at 24 hours after chemical dosing in a 24-well plate.ATG_CMV_CIS is one of 52 assay component(s) measured or calculated from the ATG_CIS assay. It is designed to make measurements of mRNA induction, a form of inducible reporter, as detected with fluorescence intensity signals by Reverse transcription polymerase chain reaction (RT-PCR) and Capillary electrophoresis technology.Data from the assay component ATG_CMV_CIS was analyzed into 1 assay endpoint. This assay endpoint, ATG_CMV_CIS, was analyzed with bidirectional fitting relative to DMSO as the negative control and baseline of activity. Using a type of inducible reporter, measures of mRNA for gain or loss-of-signal activity can be used to understand the background control at the transcription factor-level as they relate to the gene . Furthermore, this assay endpoint can be referred to as a secondary readout, because this assay has produced multiple assay endpoints where this one serves a background control function. To generalize the intended target to other relatable targets, this assay endpoint is annotated to the background measurement intended target family, where the subfamily is internal marker.
Human liver HepG2 cells are transiently transfected with multiple reporter transcription units (MRTUs) in 6-well plates using FuGene 6 reagent (Roche; 3 ml FuGene/1 mg DNA). The MRTU constructs are regulated by a cis-regulating element (promoter). […] A major difference between the CIS and TRANS system is that in CIS activities of endogenous TFs are measured, whereas the TRANS assay evaluates changes in activities of exogenous, chimeric NR-Gal4 proteins. […] At the end of 24 hour incubation, total RNA was isolated using TriZol reagent (Invitrogen). The isolated RNA is then reverse-transcribed using oligo(dT) primer and Mo-MLV reverse transcriptase (Invitrogen) with DNAse I (Ambion) treatment for 30 min. The one-tenth of the produced cDNA was amplified by PCR using Taq DNA polymerase (Invitrogen) and two reporter sequence-specific primers. The PCR products were fluorescently labeled by primer extension with 6-arboxyfluorescein (6-FAM) 5'-labeled reporter sequence-specific primer (2 min at 95 C, 20 s at 68 C and 10 min at 72 C) and these products were digested with 5U of HpaI (New England Biolabs) for 2h at 37 C. The fragments were purified using Qiaquick PCR columns (Qiagen), analyzed on an ABI 3130xL genetic analyzer (Applied Biosystems) with peak positions identified by using a set of X-rhodamine (ROX)-labeled MapMarker1000 molecular weight standards (BioVentures). The raw capillary electrophoresis data was processed using Attagraph software (Attagene).
As to `COc1cc(C(C)C)c2c(c1)S(=O)(=O)N(COc1cc(=O)n3cccc(OCCN4CCCCC4)c3n1)C2=O`, the AC50 was 2.2 µM (active).
`CC1(C)C(=O)N(Cl)C(=O)N1Cl`: the compound was classed as inactive.
On the same count and under the same terms, with `Cc1cccc(O)c1C` the entry was “inactive”; with `CCOC(N)=O`, “inactive”; with `O=S1(=O)CCCO1`, “inactive”.
As to `C=CCc1cc(S(=O)(=O)c2ccc(O)c(CC=C)c2)ccc1O`, the AC50 is 27.9 µM (active).
For `CCCc1ccccc1`, the compound was classed as inactive.
Same read-out and setting: for `CCn1nc(C)c2c1C(=O)NCC(c1ccc(O)cc1)=N2` the value was “inactive”.
The same measure, in the same setting: with `NC(N)=O` the entry was “inactive”; with `OCCNCCO`, “inactive”.
On the same count and under the same terms, with `O=C(O)[C@H](O)[C@@H](O)C(=O)O` the entry was “inactive”.
Consider `OCc1c[nH]c2ccccc12`, for which the AC50 is 25.1 µM (active) and the result was inactive.
`CCCCN1C(=O)[C@@H]([C@H](O)C2CCCCC2)NC(=O)C12CCN(Cc1ccc(Oc3ccc(C(=O)O)cc3)cc1)CC2`: the compound was classed as inactive.
Turning to `Nc1ccn([C@@H]2O[C@H](CO)[C@@H](O)[C@@H]2O)c(=O)n1`, the result was inactive.
Same read-out and setting: for `O=C(Cl)C(F)(F)C(F)(F)C(F)(F)C(=O)Cl` the value was “inactive”.
The same measure, in the same setting: with `CCCCCCCC1CCC(=O)O1` (stereo not given) the entry was “inactive”; with `CC(C)c1nnc2ccc(-c3ocnc3-c3cc(F)ccc3F)cn12`, “inactive”.
Same read-out and setting: with `CCCC(CCC)C(=O)O` the entry was “inactive”.
In the case of `CCN(CC)C(=S)SSC(=S)N(CC)CC`, the AC50 was 173 µM (active).
For `OCCC(F)(F)C(F)(F)C(F)(F)C(F)(F)F`, the call was inactive.
As to `CCCCCCCCCCCCCCO`, the AC50 was 29.4 µM (active).
Consider `FC(F)C(F)(F)COCC1CO1` (stereo not given), for which the call was inactive.
As to `O=C(N[C@H](CO)[C@H](O)c1ccc([N+](=O)[O-])cc1)C(Cl)Cl`, the compound was classed as inactive.
For the compound `CCCCCCOC(=O)CC(CC(=O)OCCCCCC)(OC(=O)CCC)C(=O)OCCCCCC`, the result was inactive.
The same measure, in the same setting: for `NNC(=O)c1ccncc1` the value was “inactive”; for `OC[C@H]1O[C@@H]2O[C@H]3[C@H](O)[C@@H](O)[C@@H](O[C@H]4[C@H](O)[C@@H](O)[C@@H](O[C@H]5[C@H](O)[C@@H](O)[C@@H](O[C@H]6[C@H](O)[C@@H](O)[C@@H](O[C@H]7[C@H](O)[C@@H](O)[C@@H](O[C@H]1[C@H](O)[C@H]2O)O[C@@H]7CO)O[C@@H]6CO)O[C@@H]5CO)O[C@@H]4CO)O[C@@H]3CO`, “inactive”.
With `c1ccc(C(O[C@@H]2CCCN(CCc3ccc4c(c3)OCO4)C2)c2ccccc2)cc1`, the AC50 was 50.8 µM (active).
For `O=C(O)c1cccc(C(=O)O)c1`, the compound was called inactive.
Same read-out and setting: for `CCCCCCCCN(C)C` the value was “inactive”; for `CCCCCCCCCC`, “inactive”.
Same read-out and setting: for `S=P(N1CC1)(N1CC1)N1CC1` the value was “inactive”.
`CCc1ccc(O)c(C(C)(C)C)c1`: the AC50 is 43 µM (active).
As to `COS(C)(=O)=O`, the compound was classed as inactive.
Take `NC(=O)NN=Cc1ccc([N+](=O)[O-])o1`: the AC50 is 17.2 µM (active).
Turning to `NC(=O)N1c2ccccc2C=Cc2ccccc21`, the compound was called inactive.
Still for that read-out and setting: with `FC(F)(F)C(F)(F)C(F)(F)C(F)(F)C(F)(F)C(F)(F)I` the entry was “inactive”.
For `O=S(=O)(O)c1ccc(N=Nc2c(O)ccc3cc(S(=O)(=O)O)ccc23)cc1`, the compound was classed as inactive.
`CCCCCCCCCCCCCCCCOS(=O)(=O)O`: the compound was classed as inactive.
On the same count and under the same terms, with `FC(F)=C(F)C(F)(F)C(F)(F)C(F)(F)C(F)(F)C(F)(F)C(F)(F)F` the entry was “inactive”.
